Sampled rows, rich in hits. Any-hit rate of the full collection: about 1.8%.
beta cell repl = inducers of MIN6 beta-cell proliferation, primary screen, ATP luminescence, uHTS; MIN6 cells proliferation, ATPlite luminescence, 48 h; cells starved in 0.2% serum; 100% = growth in 10% serum; proliferation, % at 10 µM; 330,000 tested, 0.29% active; AID 2380, 2010;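 active means compounds whose signal lies at least 3.5 SD above the mean of all wells on their plate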;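 further: 0% = DMSO-treated cells in low-serum medium and 100% = 10% serum control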
APOBEC3G inh = APOBEC3G DNA deaminase inhibitors, primary screen, biochemical, fluorescence, single-stranded DNA substrate, uHTS; DNA dC->dU-editing enzyme APOBEC-3G (Homo sapiens), Q9HC16; inhibition, % at 20 µM; 330,000 tested, 0.28% active; recombinant A3G, ssDNA deamination FAM/TAMRA fluorescence; AID 493012, 2011;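 active means inhibition of at least 40% at 20 µM, with no more than 30% in the related APOBEC3A deaminase screen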;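 further: plate controls were DMSO wells with A3G for no effect and wells lacking A3G enzyme for full effect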
APOBEC3A inh = APOBEC3A ssDNA deaminase inhibitors, primary screen, selectivity assay for APOBEC3G inhibitor project, biochemical, FAM/TAMRA oligo cleavage fluorescence; DNA dC->dU-editing enzyme APOBEC-3A (Homo sapiens), P31941; recombinant A3A, FAM/TAMRA ssDNA deamination fluorescence; inhibition, % at 20 µM; 330,000 tested, 0.41% active;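 active means at least 40% inhibition at 20 µM here, with at most 30% in a related deaminase screen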;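 further: plate controls were A3A with DMSO for no effect and wells lacking A3A enzyme for full effect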
VLA-4 inh = inhibition in human VLA-4 binding assay, primary screen, VLA-4 allosteric modulator project, MLPCN library, flow cytometry, VLA-4 expressing cells. ligand binding flow cytometry. inhibition, % (about 7 µM as worked out from the volumes in the protocol). 330,000 tested, 0.2% active. Integrin alpha-4 (Homo sapiens), P13612. AID 2557, 2010; in the data active means inhibition above about 50%
CendR NRP1 mod = modulators of CendR peptide binding to NRP-1, primary screen, biochemical, fluorescence polarization, uHTS; 360,000 tested, 0.85% active; AID 602438, 2012; FAM-RPARPAR peptide binding to NRP-1; inhibition, % at 25 µM; Neuropilin-1 (Homo sapiens), O14786;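 active means inhibition or corrected inhibition above about 18%, plus a signal ratio from 0.5 to 1.5, limit read from the data, passing the limit was not always enough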
Target sequence (O14786 whole entry, looked up): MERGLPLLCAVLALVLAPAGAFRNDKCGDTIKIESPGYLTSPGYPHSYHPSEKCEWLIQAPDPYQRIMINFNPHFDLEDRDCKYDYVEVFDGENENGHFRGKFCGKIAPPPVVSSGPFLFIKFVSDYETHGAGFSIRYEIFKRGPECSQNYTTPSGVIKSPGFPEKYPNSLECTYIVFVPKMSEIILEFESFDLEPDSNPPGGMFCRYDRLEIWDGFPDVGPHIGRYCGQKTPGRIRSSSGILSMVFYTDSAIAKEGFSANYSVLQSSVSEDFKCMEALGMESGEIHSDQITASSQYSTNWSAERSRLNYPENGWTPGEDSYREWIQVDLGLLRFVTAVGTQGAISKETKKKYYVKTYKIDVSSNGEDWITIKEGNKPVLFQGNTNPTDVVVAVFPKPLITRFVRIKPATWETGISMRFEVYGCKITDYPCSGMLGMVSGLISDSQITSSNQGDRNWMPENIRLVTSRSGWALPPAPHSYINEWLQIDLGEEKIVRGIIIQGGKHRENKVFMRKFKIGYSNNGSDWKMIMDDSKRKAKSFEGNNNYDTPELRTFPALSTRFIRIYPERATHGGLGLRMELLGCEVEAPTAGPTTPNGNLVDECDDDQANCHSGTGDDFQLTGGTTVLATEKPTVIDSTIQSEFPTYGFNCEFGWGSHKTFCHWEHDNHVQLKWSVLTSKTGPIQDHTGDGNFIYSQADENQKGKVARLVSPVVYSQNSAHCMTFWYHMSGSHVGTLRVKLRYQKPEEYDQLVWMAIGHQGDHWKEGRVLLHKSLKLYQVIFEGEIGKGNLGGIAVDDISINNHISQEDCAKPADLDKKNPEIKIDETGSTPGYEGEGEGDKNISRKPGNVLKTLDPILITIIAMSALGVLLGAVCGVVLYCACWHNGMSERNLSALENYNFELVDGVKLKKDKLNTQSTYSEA
A3A conf = APOBEC3A deaminase inhibitors, retest, confirmation, selectivity assay for APOBEC3G inhibitor project, biochemical, single concentration, fluorescence readout; shares compounds with APOBEC3A inh; recombinant A3A, ssDNA deaminase UDG fluorescence assay; inhibition, % at 20 µM; 1,400 tested, 63% active;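 active means inhibition reaching a set limit, 80% of the first screen's cutoff, at 20 µM in any replicate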;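 further: plate controls were DMSO wells with A3A for no effect and wells lacking A3A enzyme for full effect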
UDG ctr A3A = E. coli UDG inhibitors, confirmation, counter-screen for APOBEC3A inhibitor project, biochemical, single concentration, fluorescence, FAM/TAMRA oligo; shares compounds with APOBEC3A inh; AID 504714, 2011; 1,000 tested, under 10 active; UDG counterscreen, FAM/TAMRA uracil oligo fluorescence; inhibition, % at 20 µM; call rule not given here
The depositor's hits bear a star; . = no result given.

SMILES	beta cell repl	APOBEC3G inh	APOBEC3A inh	VLA-4 inh	CendR NRP1 mod	A3A conf	UDG ctr A3A
COc1ccc(Cl)cc1CN1CCN(c2nc(C)cc(C)c2C#N)CC1	0	-6	0	-5	6	.	.
CC(=O)Nc1ccc(NC(=O)C(C)OC(=O)[C@@H]2CCCN2C(=O)c2cccs2)cc1 (some centres undefined)	-2	-2	5	-10	2	.	.
O=C(Nc1nnc(SCc2ccc(F)cc2)s1)C1=COCCO1	-1	-9	-3	2	-2	.	.
C[n+]1cc(-c2ccccc2)n2c1CCCCC2	-1	9	53*	-2	13	67*	-3
COc1ccc(N(C)S(=O)(=O)c2ccc3c(c2)NC(=O)CC(=O)N3)c(OC)c1	-2	-9	-6	5	-3	.	.
CC[C@@H]1C=C(C(=O)O)[C@H](c2ccc(F)cc2)N1S(=O)(=O)c1ccc(C)cc1	-2	-6	-3	25	2	.	.
COc1ccc(CN(C)C(=O)CCCNC(=O)c2ccc(Cl)cc2)cc1	0	7	46*	0	2	31	.
Cc1ccc(C(=O)Nc2cc(C(F)(F)F)ccc2-n2cncn2)o1	3	2	1	0	-10	.	.
N#CCCSc1ccccc1NC(=O)c1cc(=O)c2ccccc2o1	1	1	1	5	4	.	.
O=C(/C=C/c1ccccc1)OCCN1C(=O)c2ccccc2C1=O	-3	-7	-1	8	3	.	.
CCOC(=O)[C@]12CCCC=C1N(Cc1ccccc1)C(=O)[C@H](CC(=O)N1CCCC1)C2	.	.	.	.	-3	.	.
CCc1cc(CNC(=O)c2ccc(OC3CCN(CCc4ccccc4)CC3)cc2)on1	-2	-1	2	-104	8	.	.
CCCCC1(C)OC(=O)C(=Cc2ccc(-c3ccc(Cl)c(C(=O)O)c3)o2)C(=O)O1 (centres undefined)	-1	26	55*	-3	-104	30*	1
O=C(NCc1ccccc1CN1CCCCC1)c1ccccc1N1CCCC1=O	2	14	57*	-4	0	61*	-3
COCc1cc(C)nc(Sc2nc3c(c(=O)n(C)c(=O)n3C)n2C)c1C#N	-3	13	50*	.	-26	44*	-3
Cc1ccc(S(=O)(=O)NC2=NCN(CCOC(=O)c3ccccc3)CN2)cc1	2	-6	-3	.	-2	.	.
CC(C)(C)OC(=O)N1CC(O)CC1C(=O)OCC(=O)c1ccccc1 (centres undefined)	0	0	2	-3	-2	.	.
CCOc1ccc(S(=O)(=O)N2CCN(C(=O)CN3C(=O)NC4(CCCC4)C3=O)CC2)cc1	4	-2	41*	6	16	36*	-2
COC(=O)Nc1ccc2c(c1)OCO2	-2	-4	-3	-1	1	.	.
CC(C)(C)NC(=S)NNC(=O)c1ccccc1Cl	0	0	-2	5	-1	.	.
CC(C)[C@H](NC(=O)Cc1ccccc1)C(=O)OCc1cc(=O)n2c(n1)sc1ccccc12	1	8	43*	10	-12	30	.
CN(CCOc1ccc(Cl)cc1)C(=O)CN1C(=O)NC2(CCCC2)C1=O	-2	-2	29	-5	-10	.	.
COCCN1C=C(C(=O)OC)C(c2cc(Br)c(OC)c(OC)c2)C(C(=O)OC)=C1	0	0	1	-7	6	.	.
CNC(=O)CN(C1CCCCC1)S(=O)(=O)c1ccc(OC)c(Cl)c1	-2	17	44*	-6	-3	15	.
COc1ccccc1C(=O)NCCC(=O)N(Cc1ccco1)Cc1cccs1	5	-5	0	4	9	.	.
SMILES	beta cell repl	APOBEC3G inh	APOBEC3A inh	VLA-4 inh	CendR NRP1 mod	A3A conf	UDG ctr A3A
O=C(COC(=O)C1CC1)NCCc1ccccc1	2	0	4	5	6	.	.
CCN(CC(=O)Nc1ccc(NC(C)=O)cc1)C(=O)c1ccc(NC2CC2)c([N+](=O)[O-])c1	-1	24	52*	11	6	-1	.
CC1=NC(=O)C(N=Nc2cccc(C(=O)O)c2)N1c1ccccc1 (centres undefined)	-4	15	43*	7	-9	63*	2
COc1ccc2[nH]cc(/C=C/c3cc[n+](C)cc3)c2c1	-1	0	35	-251	-188	.	.
C=CCn1c(SCc2nc3ccccc3nc2C)nnc1-c1ccoc1C	0	-5	45*	5	-21	-1	3
CC[n+]1c(C)n(-c2ccccc2)c2ccc(C(=O)OC)cc21	2	12	44*	18	0	40*	-3
Cc1ccc(S(=O)(=O)N2CCN(C(=O)COC(=O)CCOc3ccccc3C)CC2)c(C)c1	5	15	47*	.	-6	62*	-1
Cc1ccc(S(=O)(=O)N2CCCCC2CCNC(=O)C(=O)NC2CCCC2)cc1 (centres undefined)	-4	12	2	-11	8	.	.
N#C/C(=C\c1ccc(Cl)cc1)c1nc(-c2ccco2)cs1	-1	14	41*	11	-22	28	.
CCOC(=O)/C=C/C(=O)N1CCN(C(=O)/C=C/C(=O)OCC)CC1	0	-3	-2	13	3	.	.
CC1CCN(C(=O)C2CCN(S(=O)(=O)c3ccc(-n4cnnn4)cc3)CC2)CC1	0	-3	0	8	14	.	.
CCOc1ccc(S(=O)(=O)N(CC(=O)N/N=C/c2ccc(-c3ccc([N+](=O)[O-])cc3)o2)c2ccccc2)cc1	0	23	66*	-21	-28	37*	5
COc1ccc(C(=O)Nc2ccc3c(c2)C(=O)c2ccccc2C3=O)cc1OC	-3	7	66*	-1	14	12	.
CCn1nc(NC(C)=O)c2cc3cccc(C)c3nc21	-1	14	76*	0	-2	65*	-4
Cc1ccc(/C=C2/SC(=O)N(CC(=O)N3CCOCC3)C2=O)s1	-1	1	4	3	-29	.	.
CCN(C[C@H]1N[C@@](C)(C(=O)OC)[C@H]2C(=O)N(C)C(=O)[C@@H]12)C(=O)Nc1ccccc1	0	-5	-2	25	-7	.	.
COc1ccc2nc(Nc3nc4cc5c(cc4s3)OCO5)sc2c1	-2	1	46*	2	7	39*	1
Nc1ccc(Nc2ccccc2)c(S(=O)(=O)O)c1	-4	18	67*	-2	13	57*	-1
COC(=O)c1ccc2c(c1)C(C)(C)C(/C=C/c1ccc(OC)c(OC)c1OC)=[N+]2C	-6	24	95*	-5	-16	83*	2
